# Assay results taken from PubChem BioAssay (NCATS).
# Inconclusive results are not listed. Active and inactive are the calls of the source. Unless noted, calls follow the shape of the dose curve; as a rule, active = well fitted curve in the direction sought with a large enough effect; inconclusive = small, poorly fitted or top-dose-only effect, or another doubt; inactive = no such curve, though single readings can be large; an effect the other way counts as inactive or inconclusive.
# Assays:
# [1] = molecular target: Cytochrome P450 3A4 (Homo sapiens) (UniProt P08684); assay: qHTS Assay for Inhibitors and Substrates of Cytochrome P450 3A4 (AID 884); also: nearly all actives have a fitted effect of over 50% in size; also: potency is read from the fitted curve at half-maximal effect; as to activity change, negative = inhibition: % is scaled to controls: 0 for no effect and ±100 for the full control effect
# Chain of Cytochrome P450 3A4 (Homo sapiens) (P08684 whole entry, looked up): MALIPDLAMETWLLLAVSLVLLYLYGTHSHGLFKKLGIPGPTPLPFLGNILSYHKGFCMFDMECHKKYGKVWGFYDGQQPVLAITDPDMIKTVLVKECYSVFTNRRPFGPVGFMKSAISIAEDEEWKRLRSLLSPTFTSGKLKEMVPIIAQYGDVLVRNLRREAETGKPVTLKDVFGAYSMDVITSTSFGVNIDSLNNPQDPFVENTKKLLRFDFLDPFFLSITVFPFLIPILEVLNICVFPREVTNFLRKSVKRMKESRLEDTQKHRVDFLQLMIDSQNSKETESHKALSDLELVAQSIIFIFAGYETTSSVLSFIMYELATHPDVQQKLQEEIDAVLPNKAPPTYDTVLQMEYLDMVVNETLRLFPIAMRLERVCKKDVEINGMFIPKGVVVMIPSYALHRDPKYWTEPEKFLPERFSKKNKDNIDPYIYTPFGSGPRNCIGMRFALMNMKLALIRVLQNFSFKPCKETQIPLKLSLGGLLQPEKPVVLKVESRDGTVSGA
# Outline: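 Luminescent readout of luciferin produced by CYP3A4 (20 nM) dealkylation of Luciferin-PPXE, 25 uM (its KM). NADPH-driven reaction ran 60 min at RT after 10 min compound preincubation; data scaled to 57 uM ketoconazole as 100% inhibition.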
# [2] = molecular target: Cytochrome P450 3A4 (Homo sapiens) (UniProt P08684); assay: qHTS Assay for Activators of Cytochrome P450 3A4 (AID 885); also: nearly all actives have a fitted effect of over 65% in size
# Outline: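 CYP3A4 activity: Luciferin-PPXE O-dealkylation, 25uM substrate, 200mM KPO4, RT throughout. Read-out is luciferase luminescence; higher values reflect activation.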
# [3] = Confirmation and Secondary Assay for Modulators of Hemoglobin Beta Chain Splicing at IVS2 654 locus (AID 910);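 also: HeLa cells stably carrying EGFP split by mutant beta-globin IVS2-654 intron; per-well total GFP intensity by laser scanning cytometry after 2-day treatment; % of control where 0% means no effect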
# Outline: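 Readout: per-well total peak green fluorescence (488 nm ex, 500–520 nm em) from objects 5–250 µm, reflecting correct splicing of an EGFP-654 reporter. Compounds were applied for 2 days at 37 °C to overnight-plated HeLa EGFP-654 cells; controls were DMSO and 500 nM IVS2-654 PNA.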
# [4] = Confirmation and Secondary Assay for Modulators of Hemoglobin Beta Chain Splicing at IVS2 705 locus (AID 930);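 also: HeLa cells stably expressing the EGFP-705 splicing reporter; GFP fluorescence per well restored by corrected splicing of the IVS2-705 intron in EGFP; % of control where 0% means no effect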
# Outline: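 Stable HeLa line with EGFP disrupted by mutant beta-globin intron 2 (705). Overnight attachment, then 2 days of compound at 37C, 5% CO2. Signal: peak GFP intensity summed over objects 5-250 µm.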
# [5] = qHTS Assay for Lipid Storage Modulators (AID 1519; calls by dose curve; also: potency is read from the fitted curve at half-maximal effect; as to activity change, negative = inhibition: % is scaled to controls: 0 for no effect and ±100 for the full control effect); conditions: Drosophila S3 cells, BODIPY lipid droplet/cell ratio, laser cytometry, cells loaded with oleic acid; for activity change, negative = inhibition: at 57.5 µM (top of the series)
# Outline: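 Cells seeded at 5,000 per well were treated with compounds over a concentration series and loaded with oleic acid (400 uM, as added). Lipid droplet fluorescence (488 nm excitation, 500-530 nm channel) was read by laser-scanning cytometry and normalized to 20 uM Triacsin C.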
# [6] = molecular target: DNA dC->dU-editing enzyme APOBEC-3G (Homo sapiens) (UniProt Q9HC16); assay: qHTS for inhibitors of Vif-A3G interactions: Validation (AID 588379); also: 0% is about no effect
# Chain of DNA dC->dU-editing enzyme APOBEC-3G (Homo sapiens) (Q9HC16 whole entry, looked up): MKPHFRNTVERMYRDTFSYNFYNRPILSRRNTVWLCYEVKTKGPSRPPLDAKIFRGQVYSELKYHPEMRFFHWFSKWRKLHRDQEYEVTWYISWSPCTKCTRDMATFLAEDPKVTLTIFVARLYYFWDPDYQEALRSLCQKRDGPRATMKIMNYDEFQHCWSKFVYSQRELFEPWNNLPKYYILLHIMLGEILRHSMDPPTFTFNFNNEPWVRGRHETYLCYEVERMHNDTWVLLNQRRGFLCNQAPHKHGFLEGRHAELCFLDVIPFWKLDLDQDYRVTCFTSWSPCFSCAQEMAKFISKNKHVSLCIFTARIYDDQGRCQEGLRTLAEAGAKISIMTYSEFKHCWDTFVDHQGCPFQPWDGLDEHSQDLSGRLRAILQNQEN
# Outline: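 Yellow fluorescence (Ex 488, Em 500-530) of Vif-coexpressing HeLa A3G-eYFP cells, scanned by Acumen cytometer, reports blocked A3G degradation. Cells plated at 700/well overnight at 37 deg C before compound addition, then a further overnight compound incubation at 37 deg C.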
# [7] = molecular target: Luciferin 4-monooxygenase (Photinus pyralis) (UniProt P08659); assay: Biochemical firefly luciferase enzyme assay for NPC (AID 624030);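 also: purified P. pyralis luciferase at 10 nM with luciferin and ATP substrate; 0% = DMSO and -100% = full luciferase inhibition by PTC124 control; nearly all actives have a fitted effect of over 70% in size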
# Chain of Luciferin 4-monooxygenase (Photinus pyralis) (P08659 whole entry, looked up): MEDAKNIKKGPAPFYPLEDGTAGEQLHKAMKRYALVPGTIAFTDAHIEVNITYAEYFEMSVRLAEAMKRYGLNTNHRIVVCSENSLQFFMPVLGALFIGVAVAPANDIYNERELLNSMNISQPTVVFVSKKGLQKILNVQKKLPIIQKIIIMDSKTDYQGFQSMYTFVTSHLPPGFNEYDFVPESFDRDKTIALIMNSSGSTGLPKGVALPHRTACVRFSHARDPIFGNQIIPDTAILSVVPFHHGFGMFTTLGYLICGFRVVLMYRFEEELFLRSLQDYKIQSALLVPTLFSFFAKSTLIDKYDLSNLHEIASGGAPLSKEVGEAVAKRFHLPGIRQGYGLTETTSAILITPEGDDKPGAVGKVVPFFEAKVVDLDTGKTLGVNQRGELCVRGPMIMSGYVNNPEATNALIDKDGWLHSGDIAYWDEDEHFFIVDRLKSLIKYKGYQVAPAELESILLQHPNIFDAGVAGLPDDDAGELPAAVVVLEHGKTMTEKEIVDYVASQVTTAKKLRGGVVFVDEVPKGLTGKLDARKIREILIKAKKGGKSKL
# Outline: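 Direct inhibition of firefly luciferase enzyme (10 nM final, 50 mM Tris Acetate) assessed by luminescence within 5 minutes. Percent activity scaled between DMSO and PTC124 positive control, with concentration-effect curves classified by fit quality and response.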
# [8] = measured here: cell count channel max response
# [9] = measured here: lipid channel max response
SMILES,Potency [1],Potency [2],Potency [3],Potency [4],"activity change, negative = inhibition [5]","max response [5, 8] [%]","max response [5, 9] [%]",outcome [6],Potency [7],Potency [5]
C=C[C@](C)(O)CCC1C(=C)CC(O)C2C(C)(C)CCCC12C (some centres undefined),1.58 µM (active),inactive,inactive,inactive,10.1% (inactive),7.01,14.1,–,–,–
NC(Cc1c[nH]c2ccccc12)C(=O)NCC(=O)O (centres undefined),inactive,–,–,–,2.26% (inactive),-12.4,-10.5,inactive,–,–
CC(=O)OC1CC2C(C)(C)C(=O)C=C[C@]2(C)C2CC[C@@]3(C)C(c4ccoc4)OC(=O)C4O[C@@]43[C@]12C (some centres undefined),12.6 µM (active),inactive,inactive,inactive,-1.71% (inactive),11.5,11.5,–,–,–
CC1=CCc2c(cc3oc(C)cc(=O)c3c2O)OC1,25.1 µM (active),inactive,inactive,inactive,15.7% (inactive),14.5,19.5,–,–,–
C=C1C2=CC(=O)OC(c3ccoc3)[C@]2(C)CCC1[C@]1(C)C=CC(=O)C(C)(C)C1CC(=O)OC (some centres undefined),3.98 µM (active),inactive,inactive,inactive,-2.8% (inactive),12.4,11.5,–,–,–
CO/N=C(\C(=O)NC1C(=O)N2C(C(=O)OCOC(=O)C(C)(C)C)=C(/C=C\c3scnc3C)CSC12)c1csc(N)n1 (centres undefined),–,–,inactive,inactive,12.3% (inactive),-4.33,11.5,–,inactive,–
CC(=O)OC1CC2C(C)(C)C(O)CC[C@@]2(C)C2CC[C@@]3(C)C(c4ccoc4)OC(=O)C4O[C@@]43[C@]12C (some centres undefined),2.51 µM (active),inactive,inactive,–,-1.7% (inactive),-2.48,-4.24,–,–,–
O=C(O)CCCC[C@@H]1SC[C@H]2NC(=O)N[C@@H]12,inactive,–,–,–,6.17% (inactive),12.9,23.3,inactive,–,–
CC(C)C1=CC2=CC[C@@H]3[C@@](C)(C(=O)O)CCC[C@]3(C)C2CC1 (some centres undefined),inactive,–,–,–,0.573% (inactive),-0.0856,-0.672,inactive,–,–
CC1(C)CCC[C@]2(C)C3CC(=O)O[C@@]3(C)CC[C@H]12 (some centres undefined),–,inactive,–,–,5.49% (inactive),5.53,11.1,inactive,–,–
O=c1c2ccccc2oc2cc(O)c(C3COCC(CO)C(O)C(O)C3O)c(O)c12 (centres undefined),inactive,–,–,–,16.5% (inactive),22.8,36.9,inactive,–,–
Cc1c(S(=O)(=O)O)oc2c1C(=O)C(=O)c1c-2ccc2c1CCCC2(C)C,10 µM (active),inactive,inactive,–,4.38% (inactive),7.96,15.5,–,–,–
C=C1CCC(OC(C)=O)/C(C)=C/CC2[C@H]1CC2(C)C (some centres undefined),31.6 µM (active),inactive,inactive,inactive,1.96% (inactive),2.53,5.33,–,–,–
C=CC1=C(C(=O)O)N2C(=O)C(NC(=O)/C(=N\O)c3csc(N)n3)C2SC1 (centres undefined),inactive,–,inactive,inactive,3.88% (inactive),11.5,17.7,–,inactive,–
N=c1ccn2c(n1)O[C@@H]1[C@H](O)[C@H](CO)O[C@@H]12,inactive,–,–,–,-7.95% (inactive),4.02,-4.27,inactive,–,–
COC(=O)CC1C(C)(C)C(O)C2CC3=C4CC(O)OC(c5ccoc5)[C@]4(C)CCC3[C@@]1(C)C2=O (some centres undefined),3.16 µM (active),inactive,inactive,inactive,-6.39% (inactive),8.85,5.28,–,–,–
COc1ccc(C(C)C(=O)c2ccc(O)cc2O)cc1 (centres undefined),3.98 µM (active),inactive,inactive,–,0.578% (inactive),-18.6,-16.9,–,–,–
O=C(/C=C/c1ccc(O)c(O)c1)O[C@@H]1C[C@@](O)(C(=O)O)C[C@H](O)[C@@H]1O,inactive,–,–,–,-7.73% (inactive),3.01,-5.95,inactive,–,–

SMILES,Potency [1],Potency [2],Potency [3],Potency [4],"activity change, negative = inhibition [5]","max response [5, 8] [%]","max response [5, 9] [%]",outcome [6],Potency [7],Potency [5]
COc1ccc(CC(=O)c2ccc(O)cc2O)cc1,12.6 µM (active),inactive,inactive,inactive,4.14% (inactive),-22.7,-16.5,–,–,–
COC(=O)CC1C(C)(C)C(OC(C)=O)C2[C@H](OC(C)=O)[C@]34O[C@]2(O)[C@]1(C)C3CC[C@]1(C)C4=CC(=O)OC1c1ccoc1 (some centres undefined),2 µM (active),inactive,inactive,–,–,-16.6,-68.9,–,–,15.8 µM (active)
COC(=O)CC1C(C)(C)C(=O)C2CC3=C(CC[C@]4(C)C3=CC(=O)OC4c3ccoc3)[C@@]1(C)C2=O (some centres undefined),2.51 µM (active),inactive,inactive,inactive,-1.73% (inactive),16,14.2,–,–,–
CC(=O)OC1CC2C(C)(C)C(O)CC[C@@]2(C)C2CC[C@@]3(C)C(c4ccoc4)OC(=O)C4OC43[C@]12C (some centres undefined),2.51 µM (active),inactive,inactive,inactive,-20.5% (inactive),-7.63,-27.3,–,–,–
COc1ccc(/C=C/C(=O)c2ccc(O)cc2O)cc1,2.51 µM (active),inactive,inactive,inactive,5.71% (inactive),11.7,19.5,–,–,–
CC1=CC(=O)C2C(C)(C)CCC[C@@]2(C)[C@@]1(O)CCc1ccoc1 (some centres undefined),15.8 µM (active),inactive,inactive,inactive,-1.73% (inactive),10.7,10.8,–,–,–
COC(=O)CC1C2(C)CC34OC5(C)O[C@@]6(C7/C(=C(/O)C(C)C)C(=O)OC(c8ccoc8)[C@]7(C)C(OC(C)=O)C(OC(C)=O)[C@]6(O5)[C@@]13C)C(OC(C)=O)[C@]4(O)C2OC(=O)C(C)C (some centres undefined),12.6 µM (active),inactive,inactive,inactive,8.78% (inactive),16.6,29.3,–,–,–
O=C(/C=C/c1ccc(O)cc1)c1ccccc1O,1.58 µM (active),inactive,inactive,inactive,-18.4% (inactive),5.42,-11.8,–,–,–
c1ccc2c(c1)CN1CCCC1=N2,inactive,inactive,inactive,inactive,5.8% (inactive),4.77,11.2,–,–,–
C/C=C(\C)C(=O)OC1c2c(ccc3ccc(=O)oc23)OC(C)(C)C1OC(C)=O (centres undefined),25.1 µM (active),inactive,inactive,inactive,-20.9% (inactive),-0.795,-21.2,–,–,–
COc1ccc2c(c1)OC1(O)COc3cc(OC)c(OC)cc3C1=C2 (centres undefined),7.94 µM (active),inactive,inactive,inactive,0.865% (inactive),-18.4,-15.5,–,–,–
CC(=O)OC1CC(OC(C)=O)[C@]2(C)C(CC(O)[C@]3(C)C2CC[C@@]2(C)C(c4ccoc4)OC(=O)C4O[C@]432)C1(C)C (some centres undefined),2.51 µM (active),inactive,inactive,inactive,-15.6% (inactive),-1.7,-11.8,–,–,–
COc1cc(O)c(C(C)=O)c(OC)c1,25.1 µM (active),inactive,inactive,inactive,4.43% (inactive),20,28.9,–,–,–
COc1ccccc1-c1coc2cc(O)ccc2c1=O,25.1 µM (active),inactive,inactive,inactive,5.08% (inactive),-6.55,10.3,–,–,–
Cc1cc(=O)oc2cc(O[C@@H]3O[C@H](C(=O)O)[C@@H](O)[C@H](O)[C@H]3O)ccc12,inactive,–,–,–,7.88% (inactive),8.78,16.3,inactive,–,–
CC(C)/C(O)=C1/C(=O)OC(c2ccoc2)[C@@]2(C)C(O)C(O)[C@@]34OC5(C)OC67CC(C)(C(O)[C@@]6(O)C(O)[C@@]3(O5)C12)C(CC(=O)O)[C@@]74C (some centres undefined),12.6 µM (active),inactive,inactive,inactive,0.873% (inactive),-1.97,0.302,–,–,–
COc1ccc(-c2oc3ccccc3c(=O)c2O)cc1OC,20 µM (active),inactive,inactive,inactive,7.98% (inactive),6.61,24.2,–,–,–
C=C1CC/C=C(\C)CC[C@@H]2[C@@H]1CC2(C)C,inactive,–,–,–,-10.6% (inactive),-19.4,-26.5,inactive,–,–
